PubChem BioAssay (NCATS)
Results filed as inconclusive are left out. Calls of active or inactive are those of the source. Calls follow the shape of the dose curve; as a rule, active = well fitted curve in the direction sought with a large enough effect; inconclusive = small, poorly fitted or top-dose-only effect, or another doubt; inactive = no such curve, though single readings can be large; an effect the other way counts as inactive or inconclusive.

Tests used:
[1] = qHTS of pediatric cancer cell lines to identify multiple opportunities for drug repurposing: Primary screen for BT-37 cells (AID 1347094); also: potency is read from the fitted curve at half-maximal effect
Summary of the method: (§1)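 Luminescence from CellTiter-Glo served as readout of metabolically active cells after 48 h compound exposure. Titrations: MIPE 11-point, from 0.78 nM; NPC 8-point, from 0.59 nM (final). Concentration-response curves came straight from the primary screen.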

[2] = qHTS of pediatric cancer cell lines to identify multiple opportunities for drug repurposing: Primary screen for NB-EBc1 cells (AID 1347095); also: potency is read from the fitted curve at half-maximal effect
Summary of the method: as §1

[3] = qHTS of pediatric cancer cell lines to identify multiple opportunities for drug repurposing: Primary screen for U-2 OS cells (AID 1347096); also: nearly all actives have a fitted effect of over 50% in size; also: potency is read from the fitted curve at half-maximal effect
Summary of the method: (§2)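 Cells (500-1,000/well) rested 5 h, then received compounds for 48 h; metabolically active cells were measured by CellTiter-Glo luminescence. Final concentrations spanned up to 46 µM (MIPE, 11-point) or 0.59 nM-46 µM (NPC, 8-point) in primary screens, 11-point in follow-ups.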

[4] = qHTS of pediatric cancer cell lines to identify multiple opportunities for drug repurposing: Primary screen for Saos-2 cells (AID 1347097); also: nearly all actives have a fitted effect of over 40% in size; also: potency is read from the fitted curve at half-maximal effect
Summary of the method: as §1

[5] = qHTS of pediatric cancer cell lines to identify multiple opportunities for drug repurposing: Primary screen for LAN-5 cells (AID 1347100); also: potency is read from the fitted curve at half-maximal effect
Summary of the method: as §2

[6] = qHTS of pediatric cancer cell lines to identify multiple opportunities for drug repurposing: Primary screen for BT-12 cells (AID 1347101); also: nearly all actives have a fitted effect of over 25% in size; also: potency is read from the fitted curve at half-maximal effect
Summary of the method: as §2

[7] = qHTS of pediatric cancer cell lines to identify multiple opportunities for drug repurposing: Primary screen for Rh18 cells (AID 1347102); also: nearly all actives have a fitted effect of over 65% in size; also: potency is read from the fitted curve at half-maximal effect
Summary of the method: as §2

[8] = qHTS of pediatric cancer cell lines to identify multiple opportunities for drug repurposing: Primary screen for OHS-50 cells (AID 1347103); also: nearly all actives have a fitted effect of over 40% in size; also: potency is read from the fitted curve at half-maximal effect
Summary of the method: as §2

[9] = qHTS of pediatric cancer cell lines to identify multiple opportunities for drug repurposing: Primary screen for RD cells (AID 1347104); also: nearly all actives have a fitted effect of over 55% in size; also: potency is read from the fitted curve at half-maximal effect
Summary of the method: as §1

[10] = qHTS of pediatric cancer cell lines to identify multiple opportunities for drug repurposing: Primary screen for MG 63 (6-TG R) cells (AID 1347105); also: nearly all actives have a fitted effect of over 50% in size; also: potency is read from the fitted curve at half-maximal effect
Summary of the method: as §1

[11] = qHTS of pediatric cancer cell lines to identify multiple opportunities for drug repurposing: Primary screen for control Hh wild type fibroblast cells (AID 1347106); also: nearly all actives have a fitted effect of over 55% in size; also: potency is read from the fitted curve at half-maximal effect
Summary of the method: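 Cells (500-1,000/well) in growth media were settled 5 h at 37 degrees C, then given compounds for 48 h. Viability was read as CellTiter-Glo luminescence. Primary runs used MIPE at 11 points (0.78 nM-46 µM) and NPC at 8 points (0.59 nM-46 µM); follow-ups used 11 points.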

[12] = qHTS of pediatric cancer cell lines to identify multiple opportunities for drug repurposing: Primary screen for Rh30 cells (AID 1347107); also: nearly all actives have a fitted effect of over 75% in size; also: potency is read from the fitted curve at half-maximal effect
Summary of the method: as §2

[13] = qHTS of pediatric cancer cell lines to identify multiple opportunities for drug repurposing: Primary screen for Rh41 cells (AID 1347108); also: nearly all actives have a fitted effect of over 70% in size; also: potency is read from the fitted curve at half-maximal effect
Summary of the method: as §1

[14] = qHTS of pediatric cancer cell lines to identify multiple opportunities for drug repurposing: Primary screen for NB1643 cells (AID 1347099); also: nearly all actives have a fitted effect of over 50% in size; also: potency is read from the fitted curve at half-maximal effect
Summary of the method: as §1

[15] = qHTS of pediatric cancer cell lines to identify multiple opportunities for drug repurposing: Confirmatory screen for NB1643 cells (AID 1347109); also: nearly all actives have a fitted effect of over 45% in size; also: potency is read from the fitted curve at half-maximal effect
Summary of the method: as §2

[16] = qHTS of pediatric cancer cell lines to identify multiple opportunities for drug repurposing: Confirmatory screen for SK-N-MC cells (AID 1347111);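 also: cells exposed to compound for 48 h before the readout; nearly all actives have a fitted effect of over 70% in size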; also: potency is read from the fitted curve at half-maximal effect
Summary of the method: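 Seed 500-1,000 cells/well; rest 5 h at 37 degrees C. Pin-transfer compounds, 11-point titration. Incubate 48 h. Add CellTiter-Glo, 15 min RT, read luminescence.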

[17] = qHTS of pediatric cancer cell lines to identify multiple opportunities for drug repurposing: Confirmatory screen for BT-12 cells (AID 1347112); also: nearly all actives have a fitted effect of over 55% in size; also: potency is read from the fitted curve at half-maximal effect
Summary of the method: as §2

[18] = qHTS of pediatric cancer cell lines to identify multiple opportunities for drug repurposing: Confirmatory screen for LAN-5 cells (AID 1347113); also: nearly all actives have a fitted effect of over 65% in size; also: potency is read from the fitted curve at half-maximal effect
Summary of the method: as §2

[19] = qHTS of pediatric cancer cell lines to identify multiple opportunities for drug repurposing: Primary screen for SK-N-SH cells (AID 1347098);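 also: DMSO served as neutral control and bortezomib at 2.3 µM as positive control; nearly all actives have a fitted effect of over 65% in size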
Summary of the method: as §2

[20] = qHTS of pediatric cancer cell lines to identify multiple opportunities for drug repurposing: Confirmatory screen for A673 cells (AID 1347110);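 also: cells exposed to compound for 48 h before the viability read; nearly all actives have a fitted effect of over 65% in size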; also: potency is read from the fitted curve at half-maximal effect
Summary of the method: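 A673 cells seeded at 500-1,000 cells/well, rested 5 h, then dosed; primary MIPE 11-point (0.78 nM to 46 µM), NPC (0.59 nM to 46 µM); confirmatory 11-point. CellTiter-Glo luminescence after 48 h.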

Measured: Potency

CCc1ccc(C(=O)Nc2cc(CN3CCN(C)CC3)cc(C(F)(F)F)c2)cc1C#Cc1cnc2ccnn2c1
active: [1] 24.3 µM | [2] 11.8 µM | [3] 23.5 µM | [4] 14.8 µM | [5] 7.43 µM | [6] 27.3 µM | [7] 14.8 µM | [8] 12.2 µM | [9] 18.7 µM | [10] 18.7 µM | [12] 14.8 µM
inactive: [11]

CC[C@H]1OC(=O)[C@H](C)[C@@H](O[C@H]2C[C@@](C)(OC)[C@@H](O)[C@H](C)O2)[C@H](C)[C@@H](O[C@@H]2O[C@H](C)C[C@H](N(C)C)[C@@H]2O)[C@](C)(OC)C[C@@H](C)C(=O)[C@H](C)[C@@H](O)[C@]1(C)O
not listed: [12] | [14] | [15] | [16] | [17] | [18] | [19] | [20]
inactive: all other assays above

O=C1c2cccc(O)c2C(=O)c2c(O)cc(CO)cc21
active: [14] 26.4 µM
not listed: [9] | [15] | [16] | [17] | [18] | [19] | [20]
inactive: all other assays above

C#CCC(Cc1cnc2nc(N)nc(N)c2n1)c1ccc(C(=O)N[C@@H](CCC(=O)O)C(=O)O)cc1 (stereo partly specified)
active: [1] 0.0544 µM | [2] 0.372 µM | [6] 0.0485 µM | [8] 0.109 µM | [9] 0.0743 µM | [16] 0.0522 µM | [17] 0.104 µM
not listed: [5] | [10] | [14] | [19] | [20]
inactive: all other assays above

CC[C@H](CC[C@@H](C)[C@H]1CC[C@H]2[C@@H]3CC=C4C[C@@H](O)CC[C@]4(C)[C@@H]3CC[C@]12C)C(C)C
not listed: [13] | [14] | [15] | [16] | [17] | [18] | [19] | [20]
inactive: all other assays above

COc1ccc(Nc2nccc(NCCO)n2)cc1
not listed: [14] | [15] | [16] | [17] | [18] | [19] | [20]
inactive: all other assays above

CCN(C(=O)c1c(O)c2c(Cl)cccc2n(C)c1=O)c1ccccc1
inactive: [2] | [3] | [19] | [14] | [5] | [9] | [10] | [11] | [12] | [13]
active: [1] 21.7 µM

CCCCCCCCCCCC(CC1OC(=O)C1CCCCCC)OC(=O)C(CC(C)C)NC=O (stereo unspecified)
inactive: [1] | [3] | [6] | [7] | [9] | [10] | [11] | [12]
active: [2] 18.7 µM | [4] 14.8 µM

O=S(=O)(O)CCSSCCS(=O)(=O)O
active: [14] 23.5 µM
not listed: [6] | [19]
inactive: all other assays above

CC(=O)NCC(=O)N1[C@H]2CC[C@H]1c1cc(Nc3ncc(C(F)(F)F)c(NC4CCC4)n3)ccc12
inactive: [3]
active: [1] 24.3 µM | [2] 0.0662 µM | [4] 0.743 µM | [14] 1.18 µM | [6] 24.3 µM | [8] 0.344 µM | [9] 2.35 µM | [10] 2.35 µM | [13] 1.48 µM | [20] 4.14 µM | [16] 0.0827 µM | [18] 1.47 µM

Cc1cnc(Nc2ccc(N3CCN(C)CC3)cc2)nc1Nc1cccc(S(=O)(=O)NC(C)(C)C)c1
active: [1] 21.7 µM | [2] 1.87 µM | [4] 4.69 µM | [14] 3.72 µM | [5] 0.743 µM | [6] 21.7 µM | [7] 3.32 µM | [8] 1.09 µM | [9] 5.26 µM | [10] 7.43 µM | [11] 16.6 µM | [12] 5.9 µM | [13] 5.9 µM | [15] 4.65 µM | [20] 4.65 µM | [16] 3.29 µM | [18] 7.37 µM
inactive: [3]

N=c1ccn2c(n1)O[C@H]1[C@@H](O)[C@@H](CO)O[C@H]12
inactive: [3] | [4] | [7] | [10] | [11]
active: [1] 0.611 µM | [2] 11.8 µM | [14] 9.35 µM | [5] 3.32 µM | [8] 2.73 µM

C=C1CCC2[C@](C)(CO)C(O)CC[C@]2(C)C1CC=C1C(=O)OCC1O (stereo partly specified)
not listed: [4] | [12] | [13] | [15] | [16] | [17] | [18] | [20]
inactive: all other assays above

COc1ccc(S(=O)(=O)Nc2cc(-c3c(O)ccc4ccccc34)c(O)c3ccccc23)cc1
inactive: [3] | [11]
active: [1] 24.3 µM | [2] 8.33 µM | [4] 4.69 µM | [14] 18.7 µM | [5] 7.43 µM | [6] 30.6 µM | [8] 10.9 µM | [9] 29.6 µM | [10] 18.7 µM | [13] 18.7 µM

NC(=O)c1ncn([C@@H]2O[C@H](CO)[C@@H](O)[C@@H]2O)c1N
not listed: [4] | [15] | [16] | [17] | [18] | [20]
inactive: all other assays above

CC(C)c1cc(C(C)C)c(CC(=O)NS(=O)(=O)Oc2c(C(C)C)cccc2C(C)C)c(C(C)C)c1
inactive: [3] | [7] | [11] | [12]
active: [1] 24.3 µM | [2] 14.8 µM | [4] 18.7 µM | [8] 27.3 µM

N#Cc1cc(NC(=O)Nc2nnc(-c3ccncc3)s2)ccc1-c1cn[nH]c1
not listed: [13] | [14] | [15] | [16] | [17] | [18] | [19] | [20]
inactive: all other assays above

COc1ccc2cc([S+]([O-])Cc3ncc(C)c(OC)c3C)nc2c1
not listed: [8] | [15] | [16] | [17] | [18] | [19] | [20]
inactive: all other assays above

Cc1cc(O)c2c(c1)C(=O)c1cccc(O)c1C2=O
not listed: [4] | [8] | [12] | [15] | [16] | [17] | [18] | [20]
inactive: all other assays above

CC(C)(C)[N+]([O-])=Cc1ccc(S(=O)(=O)O)cc1S(=O)(=O)O
not listed: [8] | [15] | [16] | [17] | [18] | [19] | [20]
inactive: all other assays above

O=C1NC(=O)[C@@H](c2cn3c4c(cccc24)CCC3)[C@H]1c1c[nH]c2ccccc12
active: [1] 2.17 µM | [2] 0.0469 µM | [4] 0.148 µM | [6] 2.17 µM | [8] 0.863 µM | [9] 0.235 µM | [20] 2.33 µM | [16] 0.928 µM
inactive: [19] | [7]

COc1cc(C(=O)NC2CCN(C)CC2)ccc1Nc1ncc2c(n1)N(C1CCCC1)CCC(=O)N2C(C)C
active: [1] 2.43 µM | [2] 0.662 µM | [14] 3.72 µM | [5] 1.18 µM | [6] 21.7 µM | [7] 18.7 µM | [9] 20.9 µM | [10] 2.96 µM
inactive: [3] | [11]

CC(=O)OCC(=O)[C@@]1(O)CC[C@H]2[C@@H]3CCC4=CC(=O)CC[C@]4(C)[C@@H]3C(=O)C[C@@]21C
not listed: [3] | [14] | [15] | [16] | [17] | [18] | [20]
inactive: all other assays above
